Source: PubChem BioAssay (several laboratories)
TIM10 inh: inhibits growth of TIM10 yeast strain | S. cerevisiae TIM10 strain growth, BacTiter-Glo luminescence, 24 h | inhibition, % at 10 µM | hit rate 1.4% among 330,000;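 active = inhibition of 40% or more at the single tested concentration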;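 note: wild-type TIM10 isogenic control strain grown at permissive 25 °C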
tim23-1 inh: tim23-1 yeast growth inhibition | hit rate 1.3% among 330,000 | S. cerevisiae tim23-1 growth, BacTiter-Glo luminescence, 24 h | inhibition, % at 20 µM;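 active = growth inhibition of the mutant yeast at or above 50%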;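 note: temperature-sensitive mutant grown at 25 °C; plate controls were DMSO-treated mutant yeast for no effect and medium wells lacking yeast for full effect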
V-ATPase pH: yeast V-ATPase proton transport regulation by pHLuorin. hit rate 0.37% among 350,000. response, % at 10 µM. S. cerevisiae, pHLuorin cytosolic pH fluorescence. AID 504577; in the data active = response mostly above about 7.3%, no sharp cut-off; inactive = mostly below about 5.4%; note: actives read high
tim10-1 inh: inhibits growth of tim10-1 mutant yeast. S. cerevisiae tim10-1 ts strain growth, BacTiter-Glo, 24 h. inhibition, % at 20 µM. hit rate 2.2% among 330,000. AID 463190;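 active = inhibition of at least 40%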;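 note: mutant grown at 25 °C; 0% = DMSO wells with yeast and 100% = wells holding no yeast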
PfHsp90 yeast 2: reduces growth (ATP signal) of yeast expressing P. falciparum Hsp90. hit rate 0.32% among 310,000. inhibition, % at 9.4 µM. S. cerevisiae expressing PfHsp90, BacTiter-Glo ATP, 48 h; yeast lacking PDR1 and PDR3 efflux regulators;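 active = every replicate shows inhibition above about 80%, whatever the replicate mean, limit read from the data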;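 note: 0% = DMSO neutral controls and 100% = 20 µM radicicol positive controls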
VATPase regulator: yeast V-ATPase proton transport regulation. hit rate 2% among 980. shares compounds with V-ATPase pH. response, % at 10 µM. S. cerevisiae pHLuorin cytosolic pH; in the data active = response above about 24%;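 note: plate controls were vehicle wells for no effect and positive control wells for full effect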
Numbers without * were called inactive; nt = not tested or not shown. This is a sample that favours compounds with a hit; in the whole collection about 3.7% have one here.

SMILES	TIM10 inh	tim23-1 inh	V-ATPase pH	tim10-1 inh	PfHsp90 yeast 2	VATPase regulator
O=C(/C=C/c1cccc([N+](=O)[O-])c1)OCC(=O)N1CCN(C(=O)c2ccco2)CC1	-2	15	12*	13	nt	3
O=C(CCCN1C(=O)/C(=C/c2ccc(F)cc2)SC1=S)NC1CCS(=O)(=O)C1 (stereo not given)	7	16	4	19	4	nt
COC(=O)CCC(C)N1CCC(Oc2ccc(C(=O)NCc3ccccn3)cc2)CC1 (stereo not given)	-6	-2	-6	1	6	nt
O=C(O)CCS(=O)(=O)c1nc(-c2cccs2)cc(C(F)(F)F)n1	29	26	4	26	32	nt
Nc1ccc(C(=O)OCc2csc(-c3ccccc3)n2)cc1[N+](=O)[O-]	-9	-23	10*	7	-30	-7
COc1cc(/C=N/NC2=NC(C)(C)Cc3ccccc32)cc(OC)c1OC	2	26	8.2*	33	3	2
COCc1c(C(=O)Nc2nnc(C3CC3)s2)oc2ccccc12	nt	nt	0	nt	nt	nt
COc1ccc(/C=C/C(=O)Oc2ccc(C)c(C)c2)cc1OC	8	17	1	27	-1	nt
COc1ccccc1CNS(=O)(=O)c1ccc(Br)s1	-7	26	-4	18	-15	nt
CCC1Cc2c(nc(N)c3c(N)nc(N4CCCCC4)c(C#N)c23)O1 (stereo not given)	22	38	0	31	20	nt
COCCCN(C(=O)CC1OC(=O)c2ccccc21)c1c(N)n(Cc2ccccc2)c(=O)[nH]c1=O (stereo not given)	1	10	4	-4	-28	nt
S=c1nc[nH]c2c1cnn2-c1ccccc1	-9	23	0	7	11	nt
Cc1cc(=O)n(-c2ccc(Cl)cc2)c(=O)[nH]1	-16	10	4	-6	nt	-1
Nc1ccccc1NC1=CC(=O)CC(c2ccco2)C1 (stereo not given)	-11	-3	11*	-2	-3	1
O=c1ccc(OCCOc2ccccc2)nn1-c1ccccc1	5	9	15*	9	-22	7
Cn1c(SCC2CCCO2)nnc1-c1ccc([N+](=O)[O-])cc1 (stereo not given)	-13	-9	-2	-13	11	nt
Cn1cccc1/C=C1\Cc2ccccc2C1=O	14	25	3	-21	25	nt
C/[N+]([O-])=C\c1cccc(OCCN2CCN(c3ncc(C(F)(F)F)cc3Cl)CC2)c1	12	12	-4	11	1	nt
COc1cccc(C(N)=O)c1	2	14	11*	20	14	0
COCCCNC(=S)N/N=C/c1ccc(O)cc1	-4	5	13*	-12	2	0
COCCn1c(SCC(=O)OC(C)C)nnc1-c1ccccc1	0	1	9.9*	4	nt	0
O=C(Nc1ccc(Oc2ccccc2)nc1)C1CCN(Cc2ccco2)CC1	-20	-6	8.7*	-2	-7	1
CC(=O)c1ccc(N2CCN(C(=O)c3ccc4[nH]c(C)c(C)c4c3)CC2)cc1	29	31	-3	23	-21	nt
O[C@@H]1CN(C2CCN(Cc3ccccc3)CC2)CC[C@H]1N1CCCCCC1	nt	nt	11*	nt	-3	0
Cc1ccc(C(=O)Nc2ccc(N3CCCCC3)cc2)cc1	-13	-3	9.9*	-3	13	3
SMILES	TIM10 inh	tim23-1 inh	V-ATPase pH	tim10-1 inh	PfHsp90 yeast 2	VATPase regulator
O=C(Nc1ccccc1C(=O)Nc1ccncc1)c1cccc([N+](=O)[O-])c1	-28	-162	13*	-13	5	0
CCOc1ccc(S(=O)(=O)N(CC)CC(=O)NCc2ccncc2)cc1C	2	13	2	-5	5	nt
O=C(Nc1ccc(Nc2ccccc2)cc1)C1CC1	31	39	7.5*	22	35	7
Cc1ccc(S(=O)(=O)/N=C2\C=C(NS(=O)(=O)c3ccccc3)C(=O)c3ccccc32)cc1	nt	nt	-2	nt	-3	nt
COc1cccc(/C(N)=N/OC(=O)Cc2ccccc2[N+](=O)[O-])c1	-1	31	14*	34	-16	0
COc1ccc(N2C(=O)CC(Sc3n[nH]c(-c4cccc(C)c4)n3)C2=O)cc1 (stereo not given)	21	15	8	36	nt	nt
O=C(Nc1ccnn1C1CCN(C(=O)c2cccnc2)CC1)c1cccc(F)c1	nt	nt	1	nt	nt	nt
CCOc1ccccc1-n1c(SCC(=O)N(C(C)C)C(C)C)nnc1-c1cccnc1	7	-61	18*	16	6	-5
COc1ccc(C(=O)Oc2c(C)occc2=O)cc1OC	7	-1	21*	-8	14	1
CC(=O)NC(CC(=O)OCC(=O)c1c(N)n(C)c(=O)n(C)c1=O)c1ccccc1 (stereo not given)	-19	6	11*	-10	-23	-1
CSCCC(NC(=O)c1ccccc1)C(=O)NCCc1ccccc1 (stereo not given)	-4	19	4	13	-17	nt
CC/C(C)=N\NC(=O)CNC(=O)c1ccc(Cl)cc1Cl	-19	16	12*	-2	18	2
Cc1cc(C)c2cccc(N)c2n1	15	10	31*	18	19	0
O=C(CSc1nc2ccccc2c(=O)n1NC(=O)Cc1ccccc1)NCc1ccccc1	-14	-7	15*	11	22	2
Cc1nn(CC(=O)OCC(=O)NCCc2ccc(F)cc2)c(C)c1[N+](=O)[O-]	-10	-8	9.9*	-18	-1	-4
CC1(c2ccc3ccccc3c2)NC(=O)N(CC(=O)N2CCN(c3ccccc3O)CC2)C1=O (stereo not given)	10	-6	-3	-10	3	nt
COc1ccc(N2CC(C(=O)Nc3nnc(SCC(=O)N4CCOCC4)s3)CC2=O)cc1 (stereo not given)	7	-7	-2	-3	9	nt
CC(C)(C)c1ccccc1OCC(=O)NCCC(=O)O	5	-4	1	8	-15	nt
Cc1cc(=O)cc(C)n1-c1ccc(Cl)cc1	-13	17	2	4	nt	3
C/C(CC(=O)Nc1ccccn1)=N\NC(=O)c1cnccn1	2	2	16*	-4	9	4
O=C(C1CCCCC1)N1CCC(CO)(Cc2ccccc2Cl)CC1	9	15	8.6*	17	-33	2
O=C(NCc1ccco1)Nc1ccc(Br)cc1	-12	0	11*	-7	10	0
Cc1ccc(-c2csc3nc[nH]c(=O)c23)c(C)c1	-15	2	1	-2	6	nt
O=C(Cn1ncc2c1-c1ccccc1OC2)Nc1ccc(S(=O)(=O)N2CCCCC2)cc1	9	21	12*	23	-4	-2
